# Reference: PubChem BioAssay (EPA / NIEHS)
# Results filed as inconclusive are left out. Calls of active or inactive are those of the source. How the source made its calls: active means hit-call score of the fitted dose curve at least 0.9, where 1 is the maximum; inconclusive means response in the unintended direction; inactive means score below 0.9.
# Biological target: PGR (gene 5241) (UniProt P06401)
# Assay: NVS_NR_hPR: NovaScreen (NVS) Nuclear Receptor Binding Assay for human Progestron Receptor (PR) (AID 2283360);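 further: active means loss of bound radioligand signal versus DMSO baseline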
# Description: NVS_NR_hPR is a biochemical, single-readout assay that uses extracted gene-proteins from T47D in a cell-free assay. Measurements were taken 18 hours after chemical dosing in a 96-well plate.NVS_NR_hPR is one of one assay component(s) measured or calculated from the NVS_NR_hPR assay. It is designed to make measurements of radioligand binding, a form of binding reporter, as detected with scintillation counting signals by Lysate-based radiodetection technology.Data from the assay component NVS_NR_hPR was analyzed into 1 assay endpoint. This assay endpoint, NVS_NR_hPR, was analyzed in the positive analysis fitting direction relative to DMSO as the negative control and baseline of activity. Using a type of binding reporter, loss-of-signal activity can be used to understand changes in the binding as they relate to the gene PGR. Furthermore, this assay endpoint can be referred to as a primary readout, because the performed assay has only produced 1 assay endpoint. To generalize the intended target to other relatable targets, this assay endpoint is annotated to the nuclear receptor intended target family, where the subfamily is steroidal.
# Binding assays used specific radioligands (tritiated, iodinated) with non-radioactive competitive displacement ligands in agonist or antagonist protocols (as indicated) and various reference compounds and inhibitors to titrate specific binding to receptors and transporters. Most enzyme assays (CYPs, kinases, phosphatases, proteases, HDACs) used recombinant protein and specific substrates (fluorescence mostly, some colorimetric and radioactive) and inhibitors, followed by a biochemical separation of substrate and product. All assays for the biochemical HTS were initially run in duplicate at a single concentration (10 uM for CYP450 assays and 25 uM for all others). […] Each assay was run with positive and negative controls, and concurrent controls on every plate. The follow-up (secondary) screen tested active chemical-pairs in concentration series, as well as a few additional assays not tested in the primary screen, some selected negative inactives, and several cases re-run in the concentration series for confirmatory purposes.
# PGR (gene 5241), sequence (P06401 whole entry, looked up): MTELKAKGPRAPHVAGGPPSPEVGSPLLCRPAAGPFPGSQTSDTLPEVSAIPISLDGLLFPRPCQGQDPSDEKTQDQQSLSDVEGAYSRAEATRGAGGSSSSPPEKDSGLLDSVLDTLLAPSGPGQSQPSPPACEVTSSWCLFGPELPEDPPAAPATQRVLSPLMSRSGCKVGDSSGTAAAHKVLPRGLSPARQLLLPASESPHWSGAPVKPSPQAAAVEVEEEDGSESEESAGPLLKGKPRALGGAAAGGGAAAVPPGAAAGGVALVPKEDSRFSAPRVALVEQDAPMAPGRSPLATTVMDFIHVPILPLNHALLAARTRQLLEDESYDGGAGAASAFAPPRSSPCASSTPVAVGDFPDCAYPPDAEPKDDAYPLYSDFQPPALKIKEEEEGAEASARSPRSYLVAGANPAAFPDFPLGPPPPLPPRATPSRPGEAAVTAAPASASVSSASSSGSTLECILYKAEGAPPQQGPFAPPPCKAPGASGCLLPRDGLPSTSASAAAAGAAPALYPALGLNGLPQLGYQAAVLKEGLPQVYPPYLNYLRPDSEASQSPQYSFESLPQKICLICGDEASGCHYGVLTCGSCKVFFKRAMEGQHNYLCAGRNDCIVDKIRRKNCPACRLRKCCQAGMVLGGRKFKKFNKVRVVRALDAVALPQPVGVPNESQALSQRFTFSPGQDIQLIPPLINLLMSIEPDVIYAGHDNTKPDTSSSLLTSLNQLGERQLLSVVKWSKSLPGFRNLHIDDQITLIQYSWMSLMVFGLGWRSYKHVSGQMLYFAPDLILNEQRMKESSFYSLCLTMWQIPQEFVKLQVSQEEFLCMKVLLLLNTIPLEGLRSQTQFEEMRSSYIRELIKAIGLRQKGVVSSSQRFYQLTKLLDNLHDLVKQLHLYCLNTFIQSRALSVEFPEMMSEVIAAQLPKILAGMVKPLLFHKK
SMILES,outcome,AC50
CCCCCCCCCCCCO,inactive,–
Cc1cc(F)ccc1-c1cc(N2CC[C@@H](O)[C@H]2CO)ncc1N(C)C(=O)C(C)(C)c1cc(C(F)(F)F)cc(C(F)(F)F)c1,–,0.401 µM (active)
Cc1ncc(CO)c(CO)c1O,–,16.9 µM (active)
CC1=CC(=O)/C(=C(/C)O)C(=O)O1,inactive,–
CCN(Cc1cccnc1)C(=O)c1cccc(Cl)c1[C@]1(C)C(=O)N(Cc2ccc(OC)cc2OC)c2ccc(Cl)cc21,–,9.73 µM (active)
CN(C[C@@H](CC[N+]12CCC(C3CCCCC3)(CC1)CC2)c1ccc(Cl)c(Cl)c1)C(=O)c1cc(C(F)(F)F)cc(C(F)(F)F)c1,inactive,–
CC(C)(C)c1cc(/C=C2\SC(N)=NC2=O)cc(C(C)(C)C)c1O,inactive,–
CC1(C)NC(=O)N(c2ccc([N+](=O)[O-])c(C(F)(F)F)c2)C1=O,–,15.7 µM (active)
NCc1cccc(C2CCN(C(=O)c3ccc(C#Cc4ccccc4F)o3)CC2)c1,inactive,–
CC/C(=C(/CC)c1ccc(O)cc1)c1ccc(O)cc1,inactive,–
C[C@]12CC[C@@H]3c4ccc(O)cc4CC[C@H]3[C@@H]1CCC2=O,–,0.159 µM (active)
CCCCOC(=O)c1ccc(O)cc1,inactive,–
CCCC(=O)OCCC(C)C,–,17.2 µM (active)
COCC(C)OCC(C)OCC(C)O (stereo not drawn),inactive,–
CC[C@@H]1C[C@H](N(Cc2cc(C(F)(F)F)cc(C(F)(F)F)c2)C(C)=O)c2cc(C(F)(F)F)ccc2N1C(=O)OC(C)C,inactive,–
CN1C(=O)CC[C@H]1c1cccnc1,inactive,–
CN(C)C(=O)C1(N2CCCCC2)CCN(CC[C@@]2(c3ccc(Cl)c(Cl)c3)CN(C(=O)c3ccccc3)CCO2)CC1,inactive,–
Clc1cc(Cl)c2c(c1)N=C1CCCCCN1C2,inactive,–
CC(C)(O)c1ccc(CNC(=O)c2cccnc2Oc2ccc3nonc3c2)cc1,inactive,–
O=C(O)Cc1cc(I)c(Oc2ccc(O)c(I)c2)c(I)c1,–,6.44 µM (active)
CCCCCCCCN(C)CCCCCCCC,inactive,–
CC(C)(c1cc(Br)c(O)c(Br)c1)c1cc(Br)c(O)c(Br)c1,–,23.9 µM (active)
Cc1c2ccccc2c(C)c2c1ccc1ccccc12,–,15.6 µM (active)
